Compound activity (PubChem BioAssay)
Most compounds without a hit are left out; they make up all but 7.8% or so of the library.
Vaccinia Venus = vaccinia inhibition (Venus reporter); Vaccinia virus Venus reporter expression, fluorescence; Potency, µM (titrated, usually from 36.5 µM), for inactives: top-dose activity change, negative = inhibition, usual class: inhibitors; 0.46% of 330,000 active; AID 720580; calls by dose curve; tested in A549 cells; further: potency means the concentration at half of the fitted maximal effect; nearly all actives have a fitted effect of over 30% in size
Marburg entry inh = Marburg virus entry inhibition; Marburg virus pseudotyped entry inhibition, cell reporter; Potency, µM (doses to about 37.8 µM), for the others: at the highest dose activity change, negative = inhibition, most hits filed as inhibitors; 1.8% of 300,000 active; AID 540276; calls by dose curve; tested in HEK293 cells; further: potency means the concentration at half of the fitted maximal effect
HCMV antiviral = inhibitors of human cytomegalovirus | HFF cells, HCMV-luciferase reporter, 72 h; hits give low values | activity change, negative = inhibition, % at 57.5 µM | 4.5% of 410,000 active; in the data active means activity change below about -60%; inconclusive means no clear call, values can overlap the other calls; inactive means above about -39%
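Cell-based, HFFs, 1000 cells/well, 16 h 37C; cpds in DMSO + HCMV-luc, MOI 1 PFU/cell; 72 h 37C; OneGlo luminescence after 5 min RT; norm. to buffer vs Salinomycin 10uM.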
Lassa entry inh = inhibitors of Lassa virus binding or cell entry; Lassa virus pseudotype entry inhibition, cell reporter; Potency, µM (top dose mostly 37.9 µM), inactives show at the top dose activity change, negative = inhibition, actives largely listed as inhibitors; 1.2% of 300,000 active; calls by dose curve; tested in HEK293 cells; further: potency means the concentration at half of the fitted maximal effect; nearly all actives have a fitted effect of over 50% in size
Vaccinia mCherry = inhibitors of vaccinia virus infection (mCherry reporter signal). Vaccinia virus mCherry reporter infection, fluorescence. Potency, µM (top dose mostly 36.5 µM), without a hit: at the highest dose activity change, negative = inhibition, most hits filed as inhibitors. 0.63% of 310,000 active; calls by dose curve; tested in A549 cells; further: potency means the concentration at half of the fitted maximal effect; nearly all actives have a fitted effect of over 35% in size
HCV inhibitor = HCV inhibition; 3.4% of 340,000 active; Potency, µM (highest dose often 41.8 µM), without a hit: top-dose activity change, negative = inhibition, usual class: inhibitors; AID 651820; Huh7.5.1 HCVcc-Cre infection, luciferase reporter, 44 h; active means well fitted inhibition curve with a large enough effect; inconclusive means small, poorly fitted or top-dose-only effect, or another doubt; inactive means no such curve, though single readings can be large or run the other way; further: potency means the concentration at half of the fitted maximal effect
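A cell-based infection assay in which seeded cells (1,000 per well) receive test compound after 4 h, are inoculated with HCVcc-Cre at approximately 0.5 moi, and are incubated 44 h before luminescence detection.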
An asterisk follows results filed as active; i = inactive; ? = inconclusive; . = no result given; [ ] = dose if it differs, or a comment. On the % scale 0 is the no-effect control and ±100 the full control effect.

SMILES	Vaccinia Venus	Marburg entry inh	HCMV antiviral	Lassa entry inh	Vaccinia mCherry	HCV inhibitor
Cc1ccc2c(CN(Cc3ccccc3)Cc3ccccc3)cc(=O)oc2c1	-6.0%	?	-0.2	.	i	.
COc1ccc(C2=CC(c3ccc(OC)c(OC)c3)NC(=S)N2)cc1 (stereo not given)	1.6%	-13.2%[46.1 µM]	-7.5	0.0%	?	-6.8%
Cc1ccc2nc(-c3ccc(N)cc3)sc2c1	?	3.55µM*	-32.7	?	?	?
C[C@@H]1CCCCO[C@@H](CN(C)C(=O)Nc2ccc3c(c2)OCO3)[C@@H](C)CN([C@H](C)CO)C(=O)c2cc(NC(=O)Nc3ccc(C(F)(F)F)cc3)ccc2O1	.	.	-16.7	.	.	.
O=[N+]([O-])c1ccccc1Nc1c2ccccc2nc2ccccc12	-13.9%	?	-61.8*	?	?	?
COc1cc(C2C(C(=O)OC(C)C)=C(C)N=C3SCCC(=O)N32)ccc1OCc1ccccc1 (stereo not given)	-16.8%	?	-7.2	-25.8%[46.1 µM]	-14.5%	.
COCC1CCCN(Cc2ccc3c(c2)CN(C(=O)c2ccc(-n4cccn4)cc2)CCO3)C1 (stereo not given)	4.3%	.	.	.	-12.4%	.
N#C/C(=C\c1ccccc1)c1nc(-c2cc3c(ccc4ccccc43)oc2=O)cs1	-3.3%	.	-23.6	4.1%[46.1 µM]	-11.3%	.
COc1ccccc1[C@H]1/C(=C(\O)c2ccc(C)cc2)C(=O)C(=O)N1CCN1CCOCC1	.	14.6%	.	.	.	.
Cn1c2ccccc2c(=O)c2c(=O)n(C3CCCCC3)c(-c3ccco3)nc21	-15.2%	?	-63.4*	4.0%	-7.8%	?
O=C(C[n+]1ccc2ccccc2c1)c1ccc(F)cc1	-27.9%	.	.	.	-10.1%	.
CC(C)(C)C1CCC(OCC(O)CN2CCN(c3ccccn3)CC2)CC1 (stereo not given)	-23.3%	?	-69.2*	?	-20.4%	-22.4%
O=C(Nc1cccc(-c2csc(Nc3ccccc3)n2)c1)c1ccccc1	?	.	-16.0	.	5.01µM*	?
COc1ccc(NC(=O)CN(C)CC(=O)Nc2sc3c(c2C(N)=O)CCC3)cc1	-22.8%	?	-22.1	-3.3%	-9.3%	?
COC(=O)C/C=C/[C@@H](C)[C@H](NC(=O)OCC(Cl)(Cl)Cl)c1ccc2ccccc2c1	.	-17.9%[14.2 µM]	.	.	.	.
CC(=O)Nc1ccccc1-c1nc2ccccc2n(C(C)C(=O)Nc2ccccc2C(F)(F)F)c1=O (stereo not given)	2.3%	3.7%[46.1 µM]	-10.6	-22.4%[46.1 µM]	-0.9%	.
O=C(Nc1cccc(-c2cccc(Cl)c2)c1)C1CCN(Cc2ccc(CO)o2)CC1	-18.6%	-23.5%[46.1 µM]	?	-9.9%[46.1 µM]	?	10µM*
O=C(Nc1ccccc1)C1=C[C@@H](C2CC2)C[C@@H](OCc2ccc(CO)cc2)O1	-13.0%	.	22.9	.	-7.5%	0.562µM*
CC(=O)[C@H]1CCC2C3CC=C4C[C@@H](OS(=O)(=O)O)CC[C@]4(C)C3CC[C@@]21C (stereo not given in full)	.	-9.3%	.	?	.	.
CCCCN(CC)C(=O)CSc1nc2ccccc2c(=O)n1CC1COc2ccccc2O1 (stereo not given)	.	?	?	-26.3%	.	10µM*
CCN(c1ccccc1)S(=O)(=O)c1ccc2[nH]cc(C(=O)NCc3ccc(C)cc3)c(=O)c2c1	-18.1%	.	-0.8	?	-19.5%	.
C/C(CCC1CC(C)(C)OC1=O)=N\NC(N)=S (stereo not given)	?	?	-93.1*	22.2%	?	11.6%
Cc1ccc(S(=O)(=O)c2nc(-c3ccccc3)oc2SCC(=O)NCC2CCCO2)cc1 (stereo not given)	-11.2%	?	?	-34.4%[46.1 µM]	-10.1%	10µM*
COc1cccc(C(c2nnnn2Cc2ccccc2)N2CCN(C(=O)c3ccco3)CC2)c1OC (stereo not given)	-10.0%	9.0%	-39.6	4.7%	.	-9.4%
O=C(NCc1ccc2c(c1)OCO2)c1ccc2c(c1)N(Cc1c(F)cccc1Cl)C(=O)CS2	-17.6%	?	-77.9*	?	-2.9%	?
SMILES	Vaccinia Venus	Marburg entry inh	HCMV antiviral	Lassa entry inh	Vaccinia mCherry	HCV inhibitor
CCOc1cc(CNc2ccccc2)cc(Br)c1OCC(=O)NC(C)(C)C	?	?	-96.8*	?	?	12.6µM*
O=C(N/N=C(\Cc1ncc[nH]1)c1ccccc1)c1ccccc1	.	.	-77.6*	.	.	.
CCc1nc(N2CCN(C(=S)NCCCOC)CC2)c2c3c(sc2n1)CCCC3	.	.	-63.6*	.	.	?
COCCNC(=O)CN(Cc1ccccc1)S(=O)(=O)c1ccc2nc(C)sc2c1	.	.	-60.7*	.	.	13.4%
O=C(C[C@H]1C[C@H](C(=O)N2CCOCC2)[C@@]2(CCC3CCCC3)c3[nH]c4cc(-c5ccco5)ccc4c3CCN2C1=O)NCCc1ccccn1	10µM*	-0.3%	-22.5	.	?	-22.0%
COc1ccc(Cl)cc1NC(=O)C(C)N1CCN(c2ccccn2)CC1 (stereo not given)	.	.	-74.3*	.	.	?
COc1cccc(C(c2nnnn2Cc2ccccc2)N2CCC(n3c(=O)[nH]c4ccccc43)CC2)c1OC (stereo not given)	-24.1%	.	-70.0*	.	-10.7%	.
CC(=O)Nc1ccccc1C	-13.5%	.	?	.	i	38.1%
CS(=O)(=O)c1ccc(C(=O)NCCN2C(=O)S/C(=C\c3cccnc3)C2=O)cc1[N+](=O)[O-]	.	10.3µM*	-114.5*	20.6µM*	.	?
O=C(O)c1ccc(NC(=O)c2cccc(S(=O)(=O)Nc3ccc(C(=O)O)cc3)c2)cc1	.	.	14.4	.	.	12.3%
O=C(NCCN1C(=O)S/C(=C\c2ccc(Cl)c(Cl)c2)C1=O)c1cnccn1	-6.1%	-5.4%	-66.4*	-16.4%	-11.8%	-1.3%
CCOC(=O)[C@]12Cc3cc4ccccc4cc3[C@H]1N(Cc1ccccc1)C(=O)c1cc(OC)ccc12	?	.	-90.6*	.	?	.
CCOC(=O)[C@]12Cc3cc4ccccc4cc3[C@H]1N(Cc1ccccc1)C(=O)c1ccccc12	?	.	-96.8*	.	?	.
Cc1ccc(C)c(-n2nnc(-c3nc(-c4ccc(Cl)cc4)no3)c2N)c1	-9.2%[7.34 µM]	.	29.7	16.2%[46.1 µM]	-12.4%[7.34 µM]	.
